Results reported in PubChem BioAssay.
Several values for one entry are separate records, joined by “and”; a condition that tells them apart may be missing. Equal values may be shown once. Activity calls are given as the source filed them.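 The calls were made as follows, unless noted: active = inhibition at or above 50% relative to wild type and mutant plate controls; inactive = inhibition below 50%.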

Columns and labels:
[1] = inhibitors of TNFa-induced NFkB p65 translocation, primary screen, imaging, HUVEC, MLSMR starter and 10KST1 sets (AID 438;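 active = inhibition above 20% together with a positive visual image hit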;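 also: compound added about 3h40 before a 20 min TNFalpha stimulation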;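 as to inhibition: signal is the nuclear over cytoplasmic p65 intensity ratio per well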); details: HUVEC TNFa-induced p65 nuclear translocation; cell count: measured here: nuclei count (cytotoxicity indicator), at 2.08 µM; inhibition: at 2 µM, stronger effect = higher value, 0% TNFa-plus-vehicle, 100% no-TNFa wells
[2] = inhibitors of mutant huntingtin aggregation, primary screen, imaging, exon1htt(103Q)mCFP cells, high-content imaging (AID 483;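 active = visual image review flags a hit and inhibition of aggregation exceeds 20%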;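 also: compound exposure lasted 3 days before fixation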;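 as to nuclei count: percent of the per-plate median nuclei count of sample wells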); details: exon1htt(103Q)mCFP cell line, aggregate imaging, at 2 µM; inhibition of aggregation: stronger effect = higher value; nuclei count: measured here: cell count, toxicity
[3] = inhibitors of E-selectin induction by TNFa, primary screen, imaging, HUVEC, immunofluorescence, MLSMR starter and 10KST1 sets (AID 487;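 active = visually confirmed hit in the image check and inhibition above 20%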;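 as to inhibition: signal is fraction of cell area covered by stained E-selectin grains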;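 as to nuclei count: 100% = median nuclei count of all wells on the same plate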); details: HUVEC TNFalpha-induced E-selectin immunofluorescence imaging, at 2 µM; inhibition: stronger effect = higher value; nuclei count: measured here: cell number, toxicity
[4] = DUSP6 inhibitors restoring Erk phosphorylation by chemical complementation, primary imaging in DUSP6-transfected HeLa (AID 609;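 active = compounds giving at least 50% inhibition in the cell-based MKP-3 phosphatase rescue imaging test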;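 as to inhibition: phospho-Erk level distribution per well compared with pooled transfected vehicle control wells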); details: HeLa MKP-3 transfected, phospho-Erk imaging KS statistic, at 10 µM, cells stimulated with TPA for 15 min
[5] = target: Dual specificity protein phosphatase 6 (Homo sapiens) (UniProt Q16828); assay: as above; details: HeLa MKP-3 transfected, phospho-Erk imaging KS statistic; at 10 µM; stronger effect = higher value; cells stimulated with TPA for 15 min
Dual specificity protein phosphatase 6 (Homo sapiens), sequence (Q16828 whole entry, looked up): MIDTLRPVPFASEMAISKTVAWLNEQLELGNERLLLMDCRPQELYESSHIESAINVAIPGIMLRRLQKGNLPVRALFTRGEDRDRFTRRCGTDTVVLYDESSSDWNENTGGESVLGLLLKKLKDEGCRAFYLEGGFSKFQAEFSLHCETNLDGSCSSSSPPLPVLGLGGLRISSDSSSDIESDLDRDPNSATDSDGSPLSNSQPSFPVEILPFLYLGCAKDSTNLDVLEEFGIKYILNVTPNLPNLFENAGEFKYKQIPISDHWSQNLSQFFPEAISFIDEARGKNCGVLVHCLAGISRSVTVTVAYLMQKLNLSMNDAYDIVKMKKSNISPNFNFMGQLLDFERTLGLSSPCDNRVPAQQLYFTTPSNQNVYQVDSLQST

[6] = target: Voltage-gated potassium channel subunit beta-2 (Rattus norvegicus) (UniProt P62483); assay: KvBeta enzyme negative modulators, primary screen, biochemical, NADPH fluorescence (AID 622;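 active = fluorescence slope higher than the sample average by over 3 SD, cut at about -0.22 in these data, passing the limit was not always enough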;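 also: slope of raw intensity against log time taken from 70 to 1610 s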); details: recombinant KvBeta, 4-cyanobenzaldehyde reduction, at 10 µM, stronger effect = higher value
Voltage-gated potassium channel subunit beta-2 (Rattus norvegicus), sequence (P62483 whole entry, looked up): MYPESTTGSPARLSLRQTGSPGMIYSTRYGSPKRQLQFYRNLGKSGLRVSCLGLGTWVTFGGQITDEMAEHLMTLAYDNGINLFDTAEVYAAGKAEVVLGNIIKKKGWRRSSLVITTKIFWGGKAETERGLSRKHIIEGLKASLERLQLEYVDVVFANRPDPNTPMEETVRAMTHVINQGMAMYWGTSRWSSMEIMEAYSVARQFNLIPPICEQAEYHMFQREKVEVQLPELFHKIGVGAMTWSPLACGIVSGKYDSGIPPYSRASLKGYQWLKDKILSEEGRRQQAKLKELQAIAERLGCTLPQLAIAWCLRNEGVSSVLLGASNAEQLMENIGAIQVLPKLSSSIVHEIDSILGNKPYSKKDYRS

[7] = target: Voltage-gated potassium channel subunit beta-2 (Rattus norvegicus) (UniProt P62483); assay: KvBeta positive modulators, primary screen, biochemical, NADPH fluorescence (AID 623;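 active = NADPH fluorescence slope more negative than the mean of all samples by about 3 SD, 99.7% confidence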;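 also: fluorescence intensity change per second fitted from 20 to 320 s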); details: Recombinant KvBeta, NADPH fluorescence decrease slope, 10 min; at 10 µM; stronger effect = lower value
[8] = target: Alpha-2C adrenergic receptor (Homo sapiens) (UniProt P18825); assay: modulators of alpha2C/GIRK thallium flux, primary screen, cell-based, HEK293 alpha2C/GIRK1/2 (AID 624;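 active = fluorescence slope after compound addition differing from the mean of all screened samples at 99.7% confidence, in either direction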;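 also: slope of fluorescence ratio to pre-addition baseline per second over 15 to 24 s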); details: thallium flux BTC fluorescence, at 10 µM, actives lie on both sides
Alpha-2C adrenergic receptor (Homo sapiens), sequence (P18825 whole entry, looked up): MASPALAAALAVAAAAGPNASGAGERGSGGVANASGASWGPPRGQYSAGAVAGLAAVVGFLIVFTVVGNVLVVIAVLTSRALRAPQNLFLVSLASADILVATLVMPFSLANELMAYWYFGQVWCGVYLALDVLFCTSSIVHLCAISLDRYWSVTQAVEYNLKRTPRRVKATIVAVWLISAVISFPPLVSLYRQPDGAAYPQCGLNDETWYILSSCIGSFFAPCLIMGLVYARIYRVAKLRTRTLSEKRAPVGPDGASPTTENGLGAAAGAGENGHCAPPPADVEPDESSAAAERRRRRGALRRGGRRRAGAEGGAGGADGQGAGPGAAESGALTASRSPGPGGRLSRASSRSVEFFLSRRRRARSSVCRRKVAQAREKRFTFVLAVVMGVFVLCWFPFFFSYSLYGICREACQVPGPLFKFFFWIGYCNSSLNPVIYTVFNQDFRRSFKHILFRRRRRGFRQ

[9] = inhibitors of larval lipid processing in zebrafish, primary screen, whole organism, PED6 fluorescence, gall bladder and intestine (AID 686;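 active = a full or partial loss of lipid-probe fluorescence in the fish gall bladder, intestine or both, judged by eye; inactive = no fluorescence loss, or compound toxic to the fish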;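 also: larvae 5 to 7 days old with five fish per well; signal comes from phospholipase A2 cleavage of quenched PED6 carried via bile; overnight exposure to compound and PED6 before scoring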); details: Zebrafish larvae PED6 lipid processing, fluorescence scoring; screened at 20 µM (by protocol)
[10] = inhibitors of Chlamydomonas gravitaxis, primary screen, whole organism, Chlamydomonas reinhardtii, WT vs cilia-less mutant, absorbance, 96-well (AID 463189); details: OD600 absorbance, 2 days, at 10 µM, stronger effect = higher value;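 also: 0% = wild type cc124 cells in DMSO and 100% = ciliumless bld1 mutant cells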
[11] = inhibitors of Sendai virus-induced IRF3 signaling, primary screen, TLR/RLR signaling modifier project, cell-based, Sendai virus stimulus, luciferase, 10K MLSCN set (AID 602276;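 active = inhibition at or above 50% at 10 µM; inactive = inhibition below 50%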;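 also: firefly luciferase from ISG56 promoter only with Renilla not read in this screen; 0% = Sendai virus plus DMSO and 100% = medium plus DMSO without virus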); details: HEK293 RL24 IRF3 luciferase reporter, at 10 µM, stronger effect = higher value
[12] = inhibitors of poly I:C-induced TLR3 signaling, primary screen, cell-based, poly I:C stimulus, luciferase, 10K MLSCN set (AID 602277;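 active = inhibition of the reporter signal at or above 50%; inactive = inhibition below 50%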); details: HEK293-TLR3 RL24 IRF3 luciferase reporter, at 10 µM, stronger effect = higher value
[13] = measured here: cell density z-score
[14] = measured here: nuclear c-Myc green intensity z-score
[15] = measured here: nuclear pErk red intensity z-score, stronger effect = higher value

Row | Structure (SMILES) | cell count [1] | inhibition [1] | inhibition of aggregation [2] | nuclei count [2] [%] | inhibition [3] | nuclei count [3] | z-score [4, 13] | z-score [4, 14] | z-score [4, 15] | inhibition [5] | fluorescence slope [6] | NADPH fluorescence slope [7] | slope [8] | outcome [9] | inhibition [10] | inhibition [11] | inhibition [12]
1 | C[C@]12CCC(=O)C=C1CC[C@@H]1[C@@H]2CC[C@@]2(C)[C@H]1CC[C@]2(O)C(=O)CO | 695 | 0.6% (inactive) | 27.5% (inactive) | 102 | -97.9% (inactive) | 125% | 0.881 | 0.613 | -1.07 | 8% (inactive) | -0.52 (inactive) | -6.8e-05 (inactive) | 0.00434 (inactive) | inactive | -0.27% (inactive) and -16.6% (inactive) | 5.65% (inactive) | 35.1% (inactive)
2 | O=C(C1CCCCC1)N1CC(=O)N2CCc3ccccc3C2C1 (stereo not given) | 552 and 561 | -7.7% (inactive) and -4.1% (inactive) | 16.2% (inactive) | 109 | -103% (inactive) and -50.4% (inactive) | 115% and 103% | -1.12 and -0.574 | 0.266 and 0.927 | -0.413 and -1.5 | 1.48% (inactive) and 1.9e-07% (inactive) | -0.447 (inactive) and -0.51 (inactive) | 2.3e-05 (inactive) and -4.3e-06 (inactive) | 0.00517 (inactive) and 0.00493 (inactive) | inactive | 6.15% (inactive) and -13.5% (inactive) and -10.9% (inactive) | 8.76% (inactive) | 17.3% (inactive)
3 | CCOc1nc(SCCOc2ccccc2)nc(N(C)C)n1 | 397 | -7.1% (inactive) | 4.3% (inactive) | 54 | -68.5% (inactive) | 113% | 0.798 | -0.437 | -0.913 | 22.8% (inactive) | -0.395 (inactive) | 1.4e-05 (inactive) | 0.00398 (inactive) | inactive | 28.4% (inactive) | 0.0705% (inactive) | -11.2% (inactive)
4 | CN(C(=O)C(Cl)Cl)c1ccc(OC(=O)c2ccco2)cc1 | 579 | -1.8% (inactive) | -17.3% (inactive) | 101 | -123% (inactive) | 112% | 0.253 | -0.205 | -0.332 | 15.3% (inactive) | -0.508 (inactive) | -6.7e-05 (inactive) | 0.00492 (inactive) | inactive | -2.16% (inactive) | 21.3% (inactive) | 44.8% (inactive)
5 | COc1ccc(C2CC(=O)C(C=NCCN3CCOCC3)=C(O)C2)cc1 (stereo not given) | 379 | -8.5% (inactive) | 0.1% (inactive) | 106 | -118% (inactive) | 138% | 0.329 | 0.663 | -0.587 | -5.62% (inactive) | -0.354 (inactive) | 9.4e-06 (inactive) | 0.00492 (inactive) | inactive | 7.09% (inactive) | 14.9% (inactive) | 20.5% (inactive)
6 | CC(=O)N=c1sc(S(N)(=O)=O)nn1C | 541 | -11.9% (inactive) | 7.8% (inactive) | 88.8 | -94% (inactive) | 104% | 0.515 | 1.15 | 1.01 | 9.37% (inactive) | -0.454 (inactive) | -6.4e-05 (inactive) | 0.00535 (inactive) | inactive | 13.4% (inactive) | 4.97% (inactive) | 15.9% (inactive)
7 | CCOC(=O)N1CCN(c2ncnc3c2[nH]c2ccc(OC)cc23)CC1 | 520 | -6% (inactive) | 2.6% (inactive) | 109 | 6.4% (inactive) | 100% | 1.15 | -0.635 | 1.15 | 0.671% (inactive) | -0.222 (inactive) | -4.8e-05 (inactive) | 0.00434 (inactive) | inactive | 8.03% (inactive) | -1.93% (inactive) | -5.19% (inactive)
8 | CCN(CC)CCNC(=O)c1cc(S(C)(=O)=O)ccc1OC | 676 | -4.3% (inactive) | 0.8% (inactive) | 118 | -40% (inactive) | 137% | -1.16 | -0.48 | 0.595 | 1.48% (inactive) | -0.508 (inactive) | -3.1e-05 (inactive) | 0.00485 (inactive) | inactive | 3.78% (inactive) and -4.27% (inactive) | 21.3% (inactive) | 35.4% (inactive)
9 | Cn1c(-n2c(-c3ccco3)nc3ccccc3c2=O)nc2ccccc21 | 589 | -10.5% (inactive) | 32% (inactive) | 109 | -8.3% (inactive) | 126% | 0.944 | 0.431 | -0.392 | 8.31% (inactive) | -0.351 (inactive) | -6.3e-06 (inactive) | 0.00557 (inactive) | inactive | 9.97% (inactive) | 20.8% (inactive) | 6.14% (inactive)
10 | Nc1nc(F)nc2c1ncn2[C@@H]1O[C@H](CO)[C@@H](O)[C@@H]1O | 526 | -6.8% (inactive) | -1.5% (inactive) | 103 | 5.4% (inactive) | 106% | -1.32 | 0.314 | 0.132 | -2.46% (inactive) | -0.491 (inactive) | -3.9e-05 (inactive) | 0.00434 (inactive) | inactive | -8.17% (inactive) | 2.74% (inactive) | 23.7% (inactive)
